# A selection: hits, their analogues and other compounds. The true share with any hit is near 6.9%.
# SW480 rereplic = DNA re-replication induction in SW480 cells; SW480 DNA re-replication, Hoechst DNA content imaging, 48 h; Potency, µM (series often up to 46.1 µM), for the others: top-dose re-replication activation, most hits filed as activators; 1.8% of 340,000 active; AID 624297; also: potency is read from the fitted curve at half-maximal effect; % of control where 0% means no effect; nearly all actives have a fitted effect of over 55% in size
#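 SW480 cells exposed to compounds for 48 hr at 37 C, 5% CO2, then Hoechst-stained 40 min. Nuclear DNA content imaged by fluorescence scanning (405 nm excitation, 500-530 nm emission); re-replication scored as increased high-intensity nuclei.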
# KB-V1 cytotox = KB-V1 MDR subline cytotoxicity; KB-V1 MDR cells viability, CellTiter-Glo, 72 h; Potency, µM (doses to about 46.1 µM), hits mostly cytotoxic; 3.4% of 400,000 active; also: potency is read from the fitted curve at half-maximal effect; % is scaled to controls: 0 for no effect and ±100 for the full control effect; nearly all actives have a fitted effect of over 60% in size
#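 Compound-treated KB-V1 multidrug-resistant cells, 72 h, 37 degrees C; viability by CellTiter-Glo. Fitted qHTS curves give the values.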
# MCF10A rerep = induces DNA re-replication in MCF 10a normal breast cells. MCF 10A DNA re-replication, Hoechst nuclear intensity, 48 h. Potency, µM (top dose mostly 46.1 µM), without a hit: at the top dose activity, positive = re-replication, hits mostly activators. 2.9% of 350,000 active; also: potency is read from the fitted curve at half-maximal effect; % of control where 0% means no effect; nearly all actives have a fitted effect of over 50% in size
# S-ASM inh = inhibitors of human secretory acid sphingomyelinase; AID 504937; placental ASM, HMU-PC fluorogenic substrate, 60 min; Potency, µM (series often up to 57.5 µM), for the others: top-dose activity change, negative = inhibition, actives largely listed as inhibitors; 0.006% of 340,000 active; also: potency is read from the fitted curve at half-maximal effect
# Target sequence (P17405 47-631 limits assumed): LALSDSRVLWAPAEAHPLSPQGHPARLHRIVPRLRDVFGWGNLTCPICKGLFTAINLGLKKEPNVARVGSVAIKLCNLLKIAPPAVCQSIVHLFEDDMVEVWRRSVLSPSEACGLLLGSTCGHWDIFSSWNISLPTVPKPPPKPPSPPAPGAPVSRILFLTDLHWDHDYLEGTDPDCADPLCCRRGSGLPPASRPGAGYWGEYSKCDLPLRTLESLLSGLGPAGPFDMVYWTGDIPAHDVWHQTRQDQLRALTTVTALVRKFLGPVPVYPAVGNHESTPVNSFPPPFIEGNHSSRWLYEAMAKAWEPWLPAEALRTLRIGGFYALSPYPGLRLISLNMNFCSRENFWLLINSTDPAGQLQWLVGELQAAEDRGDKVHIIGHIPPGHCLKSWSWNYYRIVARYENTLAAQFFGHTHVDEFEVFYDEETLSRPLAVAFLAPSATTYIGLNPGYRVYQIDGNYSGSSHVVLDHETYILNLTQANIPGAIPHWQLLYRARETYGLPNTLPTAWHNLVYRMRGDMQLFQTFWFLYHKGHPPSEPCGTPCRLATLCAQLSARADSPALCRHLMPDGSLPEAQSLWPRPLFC
#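 Fluorogenic HMU-PC substrate (9 uM final) is turned over by placental ASM in 60 min at 37 C after a 10 min compound preincubation. Reaction ended by alkaline stop (pH 10), with fluorescence read at 386/447 nm.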
# Giardia kill = kills Giardia lamblia; Giardia lamblia trophozoite viability; activity change, % at 7.66 µM, hits read low; 0.15% of 340,000 active; in the data active = activity change below about -80%; inconclusive = between about -30% and that limit;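 also: parasites exposed to compound for two days anaerobically before the ATP read; % is scaled to controls: 0 for no effect and ±100 for the full control effect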
#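 Luminescent ATP signal served as the viability read-out, measured 15-30 min after adding ATP detection reagent to trophozoites that had been incubated with compounds for 48 hrs at 37 deg C anaerobically at 100 cells/well.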
# KB-3-1 cytotox = KB-3-1 parental cell cytotoxicity | KB-3-1 viability, CellTiter-Glo ATP luminescence, 72 h | Potency, µM (series often up to 46.1 µM), most hits filed as cytotoxic | 1.4% of 400,000 active; also: potency is read from the fitted curve at half-maximal effect; % is scaled to controls: 0 for no effect and ±100 for the full control effect; nearly all actives have a fitted effect of over 60% in size
#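 Here the drug-naive KB-3-1 line serves as comparator for MDR sub-line selectivity; cells received compound titrations, 72 h at 37 °C, then CellTiter-Glo readout.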
# * marks the source's active call; other numbers are inactive results; i = inactive; ? = inconclusive; . = not tested or not shown; ! = not confirmed by another sample; [ ] = remark or other dose. Unless noted, calls follow the shape of the dose curve; as a rule, active = well fitted curve in the direction sought with a large enough effect; inconclusive = small, poorly fitted or top-dose-only effect, or another doubt; inactive = no such curve, though single readings can be large; an effect the other way counts as inactive or inconclusive.
SMILES,SW480 rereplic,KB-V1 cytotox,MCF10A rerep,S-ASM inh,Giardia kill,KB-3-1 cytotox
CCCCn1c(CNC(=O)C23CC4CC(CC(C4)C2)C3)nnc1SCC(=O)Nc1nnc(C)s1,14%,i,-23%,-4%,21,i
Cc1cc(NC(=O)CSCC(=O)Nc2ccccc2N2CCCCC2)no1,?,i,29%,0%,-11,i
CC[C@]12c3[nH]c4ccc(Cl)cc4c3CCN1C(=O)[C@@H](CC(=O)NCC13CC4CC(CC(C4)C1)C3)C[C@@H]2C(=O)N1CCN(C(=O)c2ccco2)CC1,?,?,21µM*,-9%,33,?
COC(=O)c1cc2c(ccn2-c2ccc(F)cc2)n1CC(C)C,?,i,23µM*,-7%,-13,i
Cc1ccccc1C(=O)NC(=S)N(C)C1CCCCC1,?,i,3%,0%,5,i
O=C(Nc1ccc(Cl)cc1)c1csc(-c2ccccc2)n1,19%,?,23µM*,-16%,-2,i
CCC(=O)Nc1nonc1-c1nc2ccccc2n1Cc1cccc2ccccc12,7.3µM*,?,0.37µM*,-16%,2,0.92µM*
Cc1cc(C)cc(N2C(=O)CC(N3CCOCC3)C2=O)c1 (centres undefined),22%,i,18µM*,2%,-6,i
COc1ccc(OC)c(/C=N/Nc2nncn2/N=C/c2cc(OC)ccc2OC)c1,?,?,23µM*,45%,4,21µM*
Cc1sc2ncnc(OCC(=O)c3ccc(S(=O)(=O)N4CCCC4)cc3)c2c1C,4%,4.6µM*,6%,-13%,-3,?
Cc1ccc(C)c(N2CCN(C(=O)C3CCN(c4nc(C)cc(C)n4)CC3)CC2)c1,1%,3.7µM*,3%,-26%,1,?
COc1cccc(CN2CCNC(=O)C2CC(=O)N(C)C2CCOCC2)c1OC (centres undefined),-7%,i,-1%,.,5,i
CCOC(=O)c1cc(C)nn1-c1nc(Cl)cc(OC)n1,-3%,i,-3%,2%,-3,i
COc1ccc([C@H]2C[C@@H](n3cc(-c4ccc(F)cc4)nn3)[C@H](O)CN2CC2CCCCC2)cc1,.,21µM*,.,.,.,?
O=C(c1cnn(-c2ccc(F)cc2)c1-n1cccc1)N1CCN(c2ccccc2)CC1,.,23µM*,.,.,.,?
O=C(NCCc1ccc(Cl)cc1)c1ccc(CSCc2ccccc2Cl)o1,.,i,.,.,.,i
O=C(Nc1ccc(F)cc1)c1cccc(N2C(=O)C3C4CCC(C4)C3C2=O)c1 (centres undefined),1%,10µM*,-2%,-2%,1,?
CC1=C(c2ccc(C)c(C)c2)S(=O)(=O)N=C1N1CCC(C(=O)NC(C)c2ccccc2)CC1 (centres undefined),.,i,.,.,.,?
COc1ccccc1NS(=O)(=O)c1cc(NC(=O)Nc2ccccc2)ccc1N1CCCCC1,2%,?,1%,-3%,2,i
C=CCOc1ccc(C(=O)/C=C2/C(=O)Nc3ccccc32)cc1,?,i,?,-8%,8,i
Cc1cc2nn(-c3ccc(F)cc3)nc2cc1NC(=O)c1cc(Cl)ccc1Cl,.,i,.,.,.,i
CN1CCOc2cc(S(=O)(=O)N3CCN(c4nc(-c5cccs5)nc5ccccc45)CC3)ccc21,.,.,.,.,1,.
COc1ccc(N2C(=O)CS(=O)(=O)C23C(=O)N(Cc2c(F)cccc2Cl)c2ccccc23)cc1 (centres undefined),.,i,.,.,.,i
CC1CCN(C(=S)Nc2ccc3nc4n(c(=O)c3c2)CCCCC4)CC1,-4%,6.5µM*,?,3%,5,i
Cc1ccc(CSc2nnc(-c3cccnc3)n2N)cc1,-19%,i,2%,4%,10,i
SMILES,SW480 rereplic,KB-V1 cytotox,MCF10A rerep,S-ASM inh,Giardia kill,KB-3-1 cytotox
COc1ccc(-c2cc(-c3ccccc3)c(C#N)c(S(C)=O)n2)cc1 (centres undefined),?,i,5.2µM*,176%,0,?
CCCC1NC(=O)c2cc3ccccc3cc2-n2c1nc1cc(Cl)ccc1c2=O (centres undefined),.,12µM*,.,.,.,18µM*
O=C(NCCCN1CCOCC1)c1cc(-c2ccccc2)nc2ccccc12,-4%,i,6%,-1%,16,i
COc1ccc(NC(=O)[C@H](COCc2ccccc2)NC(=O)OC(C)(C)C)cc1,10%,5.2µM*,5%,0%,13,i
COc1ccc(CCNC(=O)c2ccc3c(c2)N(Cc2ccc(Cl)cc2)CCS3)c(OC)c1,.,?,.,.,.,i
O=C(O)CCC(=O)Nc1cccc2cccnc12,0%,i,-8%,-5%,0,i
Cc1ccc(C)c(NC(=O)Cn2c(=O)n(CC(=O)NCCc3ccccc3)c(=O)c3ccccc32)c1,.,i,.,.,.,i
Cc1onc(-c2ccccc2Cl)c1C(=O)N1CCN(c2ccccc2)CC1,19%,21µM*,-18%,2%,18,i
O=[N+]([O-])c1ccc(N2CCOCC2)cc1O,1%,i,-2%,0%,4,i
CN(C)S(=O)(=O)c1cccc(-c2nn(-c3ccccc3)cc2/C=C(\C#N)c2nc3ccccc3[nH]2)c1,?,i,3.3µM*,215%,15,i
COc1ccc(-c2cc(C(F)(F)F)nc(N3CCN(C)CC3)n2)cc1OC,12%,16µM*,20%,-3%,-9,?
Cc1cc2cc3c(=O)[nH]c(=O)nc-3n(CC(O)C(O)C(O)CO)c2cc1C (centres undefined),21µM*,i,?,i,10,i
COc1ccc(C(=O)/C=C2/C(=O)Nc3ccccc32)c(OC)c1,?,?,23µM*,-1%,-7,?
COC(=O)c1cccc(NS(=O)(=O)c2ccc(OC)cc2)c1C,?,9.2µM*,5.8µM*,0%,6,8.2µM*
CCOC(=O)c1cc(C)sc1NC(=O)CSC1=NCCS1,?,i,21µM*,-7%,-1,i
C/C(=N\NC(=S)NC(C)C)c1ccc(Cl)s1,?,?,?,-3%,8,i
COc1cccc(C(C)(O)c2nc(-c3ccc(S(C)(=O)=O)cc3)cs2)c1 (centres undefined),.,16µM*,.,.,.,18µM*
CCOC(=O)C1CCN(C(c2cccnc2)c2c(NC(=O)c3ccco3)sc(C)c2C)CC1 (centres undefined),?,2.9µM*,?,14%,0,3.3µM*
CC(=O)c1ccc(N2CCN(c3ccc(C(F)(F)F)cn3)CC2)cc1,-18%,7.3µM*,-53%,-4%,1,?
COc1ccc2c(c1)-c1c(ssc1=S)C(C)(C)N2C(=O)CSC1=NCCS1,6%,i,0%,-18%,-4,i
CCC(Sc1nc(-c2ccc(F)cc2)nc2c1Cc1c(CO)cnc(C)c1O2)C(=O)Nc1ccc(F)cc1 (centres undefined),.,i,.,.,.,i
C=CCn1c(CCNC(=O)c2cccs2)nnc1SCC(=O)c1ccc(Cl)cc1,?,i,26µM*,-4%,-7,i
COc1ccc(Nc2nc(Nc3ccc(OC)cc3)nc(-n3[nH]c(=O)c(C)c3C)n2)cc1,13%,1.2µM*,?,-10%,17,i
Cc1cccc2c1-c1sc(C(=O)NCCCN3CCC(C)CC3)cc1CO2,29µM*,i,23µM*,i,-24,?

# Screens: PubChem BioAssay, National Center for Advancing Translational Sciences (NCATS)
